Structures can show the parent of a compound that is named as a salt.
These molecules were tested on Haemophilus parainfluenzae (assay: growth AUC normalised to DMSO control (fraction of control); higher = less growth inhibition, active = hit call of the paper). Details: 20 µM;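 active = AUC significantly below DMSO controls by Student t-fit with adjusted P under 0.01; inactive = not significantly reduced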.
In short: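 Pathogens were passaged twice under anaerobic conditions, then inoculated into pre-reduced mGAM plates at a starting OD578 of 0.01, with compound at 20 μM and 1% DMSO, and sealed with breathable membranes. For Haemophilus parainfluenzae, the medium was supplemented with hemin and NAD. OD578 was read every hour for 24 h in three biological replicates. Growth-curve AUC was calculated by the trapezoidal rule up to the exponential-to-stationary transition and normalised to DMSO controls on the same plate.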

| Structure (SMILES) | growth AUC normalised to DMSO control |
| --- | --- |
| CC(C)(C)NC[C@H](O)COc1nsnc1N1CCOCC1 [Timolol maleate salt] | 1.02 (inactive) |
| CCN1CCCC1CNC(=O)c1cc(S(N)(=O)=O)ccc1OC (stereo unspecified) [Sulpiride] | 1.02 (inactive) |
| C#C[C@]1(O)CC[C@H]2[C@@H]3CCC4=Cc5oncc5C[C@]4(C)[C@H]3CC[C@@]21C [Danazol] | 0.908 (inactive) |
| CC(C)(C)NCC(O)COc1cccc2c1CC(O)C(O)C2 (stereo unspecified) [Nadolol] | 1 (inactive) |
| CN(C)c1ccc(O)c2c1C[C@H]1C[C@H]3[C@H](N(C)C)C(=O)C(C(N)=O)=C(O)[C@@]3(O)C(=O)C1=C2O [Minocycline hydrochloride] | 0.0348 (active) |
| C#C[C@]1(O)CC[C@H]2[C@@H]3CCc4cc(OC)ccc4[C@H]3CC[C@@]21C [Mestranol] | 1.02 (inactive) |

Source: the supplement of paper PMC12350171
